Measured values taken from article PMC9911399, “Two distinct binding modes provide the RNA-binding protein RbFox with extraordinary sequence specificity”.
Positions count from the first letter of the chain named. Whole data set: some 16,000 sequences, median “ka relative to ugcaugu” near 0.096, cut for the highest 2% near 0.35. The list comes from a sample in which the highest values are over-represented; it also holds similar and randomly drawn sequences.

T1: RBFOX1 RRM RbFoxmut (Fox-RRM*) (Homo sapiens, UniProt Q9NWB1 109-208, R118D;E147R;N151S;E152T)
T1 sequence: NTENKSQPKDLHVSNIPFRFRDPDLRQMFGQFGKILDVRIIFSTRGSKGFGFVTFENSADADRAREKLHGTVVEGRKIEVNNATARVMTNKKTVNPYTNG

B1: CGGUUCC (DNA:RNA)
RNA: GGGAGACCGGAAUUCAGAUUGUCCCGGUUCCUUAAAUCCCGUCGUAGCCACCA
DNA 1: CAATCTGAATTCCGGTCTCCC
DNA 2: TGGTGGCTACGACGGGATT
B2: UUUCGAG (DNA:RNA)
RNA: GGGAGACCGGAAUUCAGAUUGUCCUUUCGAGUUAAAUCCCGUCGUAGCCACCA
DNA 1: CAATCTGAATTCCGGTCTCCC
DNA 2: TGGTGGCTACGACGGGATT
B3: AUUAUUA (DNA:RNA)
RNA: B2 RNA with U25A, C28A, G29U, A30U, G31A
DNA 1: CAATCTGAATTCCGGTCTCCC
DNA 2: TGGTGGCTACGACGGGATT
B4: UUUUUAA (DNA:RNA)
RNA: B2 RNA with C28U, G29U, G31A
DNA 1: CAATCTGAATTCCGGTCTCCC
DNA 2: TGGTGGCTACGACGGGATT
B5: ACUUAAG (DNA:RNA)
RNA: B2 RNA with U25A, U26C, C28U, G29A
DNA 1: CAATCTGAATTCCGGTCTCCC
DNA 2: TGGTGGCTACGACGGGATT
B6: CCAGAGG (DNA:RNA)
RNA: B1 RNA with G26C, G27A, U28G, U29A, C30G, C31G
DNA 1: CAATCTGAATTCCGGTCTCCC
DNA 2: TGGTGGCTACGACGGGATT
B7: UCGAGAA (DNA:RNA)
RNA: B2 RNA with U26C, U27G, C28A, G31A
DNA 1: CAATCTGAATTCCGGTCTCCC
DNA 2: TGGTGGCTACGACGGGATT
B8: UUUCGCU (DNA:RNA)
RNA: B2 RNA with A30C, G31U
DNA 1: CAATCTGAATTCCGGTCTCCC
DNA 2: TGGTGGCTACGACGGGATT
B9: UGGAACG (DNA:RNA)
RNA: B1 RNA with C25U, U28A, U29A, C31G
DNA 1: CAATCTGAATTCCGGTCTCCC
DNA 2: TGGTGGCTACGACGGGATT
B10: UUGAACC (DNA:RNA)
RNA: B1 RNA with C25U, G26U, U28A, U29A
DNA 1: CAATCTGAATTCCGGTCTCCC
DNA 2: TGGTGGCTACGACGGGATT
B11: UGGACCG (DNA:RNA)
RNA: B1 RNA with C25U, U28A, U29C, C31G
DNA 1: CAATCTGAATTCCGGTCTCCC
DNA 2: TGGTGGCTACGACGGGATT
B12: UUGAACG (DNA:RNA)
RNA: B2 RNA with U27G, C28A, G29A, A30C
DNA 1: CAATCTGAATTCCGGTCTCCC
DNA 2: TGGTGGCTACGACGGGATT
B13: UUAAACG (DNA:RNA)
RNA: B2 RNA with U27A, C28A, G29A, A30C
DNA 1: CAATCTGAATTCCGGTCTCCC
DNA 2: TGGTGGCTACGACGGGATT
B14: CCGAACG (DNA:RNA)
RNA: B1 RNA with G26C, U28A, U29A, C31G
DNA 1: CAATCTGAATTCCGGTCTCCC
DNA 2: TGGTGGCTACGACGGGATT
B15: GUUAACG (DNA:RNA)
RNA: B2 RNA with U25G, C28A, G29A, A30C
DNA 1: CAATCTGAATTCCGGTCTCCC
DNA 2: TGGTGGCTACGACGGGATT
B16: CGAACGU (DNA:RNA)
RNA: B1 RNA with G27A, U28A, U29C, C30G, C31U
DNA 1: CAATCTGAATTCCGGTCTCCC
DNA 2: TGGTGGCTACGACGGGATT
B17: CGGAACG (DNA:RNA)
RNA: B1 RNA with U28A, U29A, C31G
DNA 1: CAATCTGAATTCCGGTCTCCC
DNA 2: TGGTGGCTACGACGGGATT

These binders were tested against T1, RBFOX1 RRM RbFoxmut (Fox-RRM*) (assay: EMSA; HiTS-Eq, 1 nM pool, 10 min; buffer printed only for the single-RNA assays: 10 mM Tris pH 7.5, 150 mM NaCl, 3.4 mM EDTA, 0.001% NP-40, 30 C). Conditions: tags: His6 N-terminal (pET28a); label: 5' 32P.
Method in brief: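 A pool of RNA with 7 randomized nucleotides, 5′-radiolabelled and with DNA-annealed flanks, was equilibrated at 1 nM for 10 min in 50 µL with purified RbFox RRM, wild type or mutant, across increasing protein concentrations. Free RNA was separated by 8% native PAGE, excised, reverse-transcribed, barcoded by PCR and sequenced. Relative association constants were obtained from read-count changes of each RNA species versus the control reaction and normalised to the cognate motif.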

Binder | binding signal
B1 | 0.104 KA relative to UGCAUGU
B2 | 0.107 KA relative to UGCAUGU
B3 | 0.154 KA relative to UGCAUGU
B4 | 0.1 KA relative to UGCAUGU
B5 | 0.174 KA relative to UGCAUGU
B6 | 0.0884 KA relative to UGCAUGU
B7 | 0.116 KA relative to UGCAUGU
B8 | 0.0799 KA relative to UGCAUGU
B9 | 0.84 KA relative to UGCAUGU
B10 | 0.129 KA relative to UGCAUGU
B11 | 0.238 KA relative to UGCAUGU
B12 | 0.39 KA relative to UGCAUGU
B13 | 0.0812 KA relative to UGCAUGU
B14 | 0.211 KA relative to UGCAUGU
B15 | 0.111 KA relative to UGCAUGU
B16 | 0.175 KA relative to UGCAUGU
B17 | 0.53 KA relative to UGCAUGU
